The list is not random: actives were taken first. Their share in the collection is about 12%.
Pf growth 96h = Primary qHTS for delayed death inhibitors of the malarial parasite plastid, 96 hour incubation | P. falciparum luciferase reporter growth, 96 h | Potency, µM (highest dose often 28.7 µM), most hits filed as inhibitors | 6.9% of 320,000 active
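Readout is luminescence from an integrated firefly luciferase in P. falciparum. Red cells, 2% hematocrit and 0.05% parasitemia final, were cultured with compound through two parasite generations (96 hours) at 37 C, 5% CO2.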
Sm TGR inh = qHTS Assay for the Inhibitors of Schistosoma Mansoni Peroxiredoxins. purified TGR, DTNB reduction, TNB absorbance 405 nm. 3% of 360,000 active. Schistosoma mansoni thioredoxin glutathione reductase (TGR), Q962Y6. Potency, µM (titrated, usually from 114 µM), actives largely listed as inhibitors; note: nearly all actives have a fitted effect of over 60% in size
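TGR 20 nM + NADPH 100 uM (dispensed conc.), cpd preinc 15 min RT; start with NADPH (500 uM addition) then DTNB (15 mM addition). Kinetic TNB absorbance, 405 nm filter. Four-parameter Hill fit across titration.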
AmpC inh no detg = qHTS Inhibitors of AmpC Beta-Lactamase (assay without detergent); Potency, µM (titrated, usually from 57.1 µM), most hits filed as inhibitors; P00811; 0.52% of 330,000 active; AmpC nitrocefin hydrolysis, absorbance 480 nm, 0.0001% Triton; AID 485341, 2010; note: nearly all actives have a fitted effect of over 20% in size
Target sequence (P00811 whole entry, looked up): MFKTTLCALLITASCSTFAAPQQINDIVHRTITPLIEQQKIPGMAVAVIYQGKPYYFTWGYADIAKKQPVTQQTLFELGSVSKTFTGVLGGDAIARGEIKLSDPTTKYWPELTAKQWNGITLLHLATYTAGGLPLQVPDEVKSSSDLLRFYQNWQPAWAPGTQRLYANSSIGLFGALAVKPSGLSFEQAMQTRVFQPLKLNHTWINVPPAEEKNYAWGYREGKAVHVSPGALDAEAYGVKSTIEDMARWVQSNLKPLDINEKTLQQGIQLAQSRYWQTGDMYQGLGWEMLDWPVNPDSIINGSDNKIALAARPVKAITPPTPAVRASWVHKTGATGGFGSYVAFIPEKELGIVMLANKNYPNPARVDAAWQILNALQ
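AmpC (5.3 nM in the dispensed reagent) in 20 mM phosphate pH 7.0 with 0.01% (detergent screen) or 0.0001% Triton X-100 was preincubated with compounds for 15 min at room temperature. Nitrocefin was then added from an 800 uM solution, and hydrolysis was followed at 480 nm.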
Pf growth 48h = Primary qHTS for delayed death inhibitors of the malarial parasite plastid, 48 hour incubation; P. falciparum luciferase growth in erythrocytes, 48 h; Potency, µM (doses to about 28.7 µM), most hits filed as inhibitors; 5.9% of 310,000 active
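A one-generation exposure of luciferase-tagged malaria parasites in RPMI 1640/Albumax erythrocyte culture, 37 C and 5% CO2. Inhibition is inferred from decreased luminescence after adding detection reagent.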
AmpC detergent = qHTS Inhibitors of AmpC Beta-Lactamase (assay with detergent) | AmpC hydrolysis of nitrocefin, absorbance 480 nm, 0.01% Triton | 0.041% of 370,000 active | P00811 | Potency, µM (titrated, usually from 114 µM), usual class: inhibitors; note: nearly all actives have a fitted effect of over 25% in size
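AmpC (5.3 nM in the dispensed reagent) in 20 mM phosphate pH 7.0 with 0.01% (detergent screen) or 0.0001% Triton X-100 was preincubated with compounds for 15 min at room temperature. Nitrocefin was then added from an 800 uM solution, and hydrolysis was followed at 480 nm.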
SARS PLpro yeast = qHTS of Yeast-based Assay for SARS-CoV PLP. S. cerevisiae expressing SARS-CoV PLpro, growth rescue. Potency, µM (highest dose often 32.9 µM), hits mostly activators. 0.19% of 330,000 active; calls by dose curve; note: nearly all actives have a fitted effect of over 55% in size
Large screens that a line does not name were inactive. Unless noted, calls come from the whole dose curve; as a rule, active = well fitted curve in the direction sought with a large enough effect; inconclusive = small, poorly fitted or top-dose-only effect, or another doubt; inactive = no such curve, though single readings can be large; an effect the other way counts as inactive or inconclusive.

O=[N+]([O-])c1ccc(/C=N/Nc2nc(N3CCCC3)nc(N3CCCC3)n2)o1	Pf growth 96h 10µM (no result: Pf growth 48h)
COc1ccc(C2c3c(oc4ccccc4c3=O)C(=O)N2Cc2ccncc2)cc1 (stereo unspecified)	none
CCOc1ccc(OCC)c(NC(=O)CN2CCN(c3cc(C)ccc3C)CC2)c1	Pf growth 96h inconclusive, Pf growth 48h inconclusive
NCCc1ccc(S(N)(=O)=O)cc1	none
Cc1ccc(C(=O)N(Cc2ccc(N(C)C)cc2)CC2CCCO2)cc1 (stereo unspecified)	none (no result: Pf growth 96h, AmpC inh no detg, Pf growth 48h, SARS PLpro yeast)
CCOC(=O)Cn1c(=NC(=O)CSC(C)=O)sc2cc(F)ccc21	AmpC inh no detg 35.5µM, AmpC detergent inconclusive
CCC1CCCCN1S(=O)(=O)c1ccc(C(=O)N(CCCN(C)C)c2nc3cc4c(cc3s2)OCO4)cc1 (stereo unspecified)	Pf growth 96h inconclusive, Pf growth 48h inconclusive, SARS PLpro yeast inconclusive
CC(=O)c1cc(Cl)ccc1OCC(=O)Nc1cccc(S(=O)(=O)N2CCCC2)c1	Pf growth 96h 3.7µM, Pf growth 48h inconclusive
Cc1cc(Cl)ccc1C(=O)C1CCCN(C(=O)c2cncs2)C1 (stereo unspecified)	none
COc1ccc(C(=O)CSc2nc3ccccc3n2CC(=O)c2ccccc2)cc1	Pf growth 48h inconclusive
COc1ccc(/C=C/c2ccc3c(Br)ccc(O)c3n2)cc1	none
NC(=O)c1oc2ccccc2c1NC(=O)c1ccc(F)cc1	none
C=CC[C@@H]1/C=C(\C)C[C@H](C)C[C@H](OC)[C@H]2O[C@@](O)(C(=O)C(=O)N3CCCC[C@H]3C(=O)O[C@H](/C(C)=C/[C@@H]3CC[C@@H](O)[C@H](OC)C3)[C@H](C)[C@@H](O)CC1=O)[C@H](C)C[C@@H]2OC	Pf growth 96h 1.5µM, Pf growth 48h 1.7µM (no result: Sm TGR inh, AmpC inh no detg, AmpC detergent, SARS PLpro yeast)
CCOc1cc(/C=C/C(=O)Nc2ccc(C(=O)NCCN(CC)CC)cc2)ccc1OCC(C)C	Pf growth 96h 0.52µM, Pf growth 48h 2.6µM
Cn1c2ccccc2c(=O)c2cc(C#Cc3ccccn3)ccc21	Pf growth 96h inconclusive, Sm TGR inh 20µM, AmpC detergent inconclusive
Cc1ccc(-c2nc3sc(CCNC(=O)c4ccc(C)c(C)c4)c(C)n3n2)cc1	none (no result: Pf growth 96h, AmpC inh no detg, Pf growth 48h, SARS PLpro yeast)
CN(CC(=O)Nc1c(Cl)cccc1Cl)C(=O)c1cc2ccccc2cc1O	Pf growth 96h inconclusive, Pf growth 48h inconclusive, AmpC detergent inconclusive
CCC(=O)NC(NC(=S)Nc1cccc2cccnc12)C(Cl)(Cl)Cl (stereo unspecified)	AmpC detergent inconclusive
C[C@@H](C(=O)Nc1ccc2ccccc2c1)[C@@H]1C[C@@]1(C)[C@@H](NC(=O)c1ccccc1)c1ccccc1	Pf growth 96h 13µM, Pf growth 48h inconclusive
C/C(=N\OCc1nc2ccccc2c(=O)n1/N=C/c1cc(C)cc([N+](=O)[O-])c1O)c1ccccc1	Pf growth 96h inconclusive, Pf growth 48h 6.6µM
CCOC(=O)C1=C(C)N=C2SC(C)C(=O)N2C1/C=C/c1ccccc1OC (stereo unspecified)	AmpC inh no detg inconclusive, Pf growth 48h 11.7µM (no result: Pf growth 96h)
Cc1cccc(N(CC(O)CON=C2c3ccccc3-c3ccccc32)S(C)(=O)=O)c1 (stereo unspecified)	Pf growth 96h 13.1µM (no result: Pf growth 48h)
CCN(CC)C(=O)Cn1cnc2c1c(=O)n(C)c(=O)n2C	none (no result: Pf growth 96h)
CCn1c(=O)c(C(=O)NCc2ccc(OC)cc2)c(O)c2ccccc21	none
CCC(=O)N(Cc1cc(=O)[nH]c2ccccc12)c1ccc(C)cc1C	Pf growth 96h inconclusive, Pf growth 48h inconclusive
COC(=O)C1=C(c2ccc(F)cc2F)C[C@@H]2CC[C@H]1N2C(=O)NCCNC(C)=O	none
Cc1cc(NS(=O)(=O)c2ccc(NC(=O)COc3ccccc3C(C)(C)C)cc2)no1	Pf growth 96h 10.4µM, AmpC inh no detg inconclusive
Cc1cc(C)nc(NC(=O)c2ccc([N+](=O)[O-])o2)n1	none
CCOc1ccc(NC(=O)COc2cccc3c2CCN(Cc2cccnc2)C3=O)cc1	Pf growth 96h inconclusive, Pf growth 48h 12µM
Cc1cc2nc(C)n(CCCNC(=O)Nc3ccc(C#N)cc3)c2cc1C	Pf growth 48h 10µM
CCOC(=O)c1ccc(NC(=O)c2cccc(S(=O)(=O)N3CCN(C(C)=O)CC3)c2)cc1	Pf growth 96h 9.3µM, Pf growth 48h inconclusive
CC1=C(C(=O)Nc2ccccc2)C(c2ccncc2)n2nc(SCc3ccccc3F)nc2N1 (stereo unspecified)	none (no result: Pf growth 96h, AmpC inh no detg, Pf growth 48h, SARS PLpro yeast)
CCN(CC)CCn1nc2c3c(cccc3c1=O)-c1ccccc1-2	Pf growth 48h 4.1µM (no result: Sm TGR inh)
CCNC(=S)Nc1cc(-c2ccc(Cl)cc2)[nH]n1	Sm TGR inh 0.89µM
O=C(CCC(=O)N1CC2CCCN2c2ccccc21)NCc1ccccc1 (stereo unspecified)	none (no result: Pf growth 96h, AmpC inh no detg, Pf growth 48h, SARS PLpro yeast)
Cc1ccc(C)c(-c2nnc(NC(=O)c3ccc([N+](=O)[O-])o3)o2)c1	Pf growth 96h 9.28µM, Sm TGR inh 35.5µM, Pf growth 48h 9.28µM
COc1ccc(-c2noc(CSc3nnc(-c4ccncc4)n3-c3cccc(C)c3)n2)cc1OC	none (no result: Pf growth 96h, AmpC inh no detg, Pf growth 48h, SARS PLpro yeast)
COC(=O)c1cc(C(=O)OCC(=O)c2ccc3c(c2)NC(=O)CO3)cc([N+](=O)[O-])c1	Sm TGR inh 40µM
CCC(Oc1ccc(C)cc1)C(=O)Nc1ccc(S(=O)(=O)Nc2cc(C)on2)cc1 (stereo unspecified)	Pf growth 96h 8.28µM
COc1ccccc1-c1cc(=O)c2c(O)ccc([N+](=O)[O-])c2o1	Pf growth 96h 10.4µM, Sm TGR inh inconclusive, Pf growth 48h 11.7µM
Cc1cc2ccccc2n1CCNC(=O)c1cc(C(F)(F)F)cc(C(F)(F)F)c1	none (no result: Pf growth 96h, AmpC inh no detg, Pf growth 48h, SARS PLpro yeast)
CC(C)C(C)NC(=O)CSc1ccc(S(=O)(=O)N2CCOCC2)cn1 (stereo unspecified)	none
COc1cc(CC(=O)OCC(=O)c2c[nH]c3ccccc23)cc(OC)c1OC	Pf growth 96h 13µM, Pf growth 48h 4.1µM
N=C(N=C(N)N)N1CCc2ccccc21	Pf growth 48h inconclusive
COc1ccc(C(=O)CSc2nnc(CN3CCCCC3)n2-c2ccc(Cl)cc2)cc1OC	Pf growth 96h 10µM, Pf growth 48h inconclusive, AmpC detergent inconclusive
CC(=O)N1CCOc2ccc(S(=O)(=O)N(C)c3cccc(C)c3)cc21	none
CC(=O)NS(=O)(=O)c1ccc(NC(=O)/C=C/c2ccco2)cc1	Sm TGR inh 3.5µM
CN(C(=O)CSc1ccc(S(=O)(=O)N2CCCCC2)cn1)c1ccccc1	Pf growth 96h 12µM, Pf growth 48h inconclusive
NC(=O)CSc1nnnn1-c1cccc(O)c1	none (no result: Pf growth 96h, AmpC inh no detg, Pf growth 48h, SARS PLpro yeast)
CCCCCCN(C(=O)CCCCCN1C(=O)NC(c2ccc(-c3ccccc3)cc2)C(C(=O)OCc2ccccc2)=C1C)C(C(=O)NCCCC)c1ccc(OCC(=O)OC)cc1 (stereo unspecified)	Pf growth 96h 4.7µM, Pf growth 48h inconclusive, AmpC detergent inconclusive
O=C(/C=C/c1ccco1)Nc1ccc(S(=O)(=O)N2CCOCC2)cc1	Sm TGR inh inconclusive

Assay outcomes deposited in PubChem BioAssay by National Center for Advancing Translational Sciences (NCATS).
